Assay results published in the supplement of paper PMC10849652.
About 8,800 targets were measured; listed, in parts, are those with a hit and a random draw of the rest. About 0.5% of all pairs of compound and target were hits.

Key:
Assay in all cases: log2 fold change, soluble protein after heating vs DMSO (PISA); higher = thermal stabilisation; K562 lysate, 10 uM; active = over 0.2 and 3.5 SD of the protein, either way, in both replicates (recomputed)
[1] = compound: C1=CC=C(C=C1)[C@H](COC2=CC3=C(C=C2)NC(=O)N3)NC(=O)C4=CC=CN(C4=O)CC5=CC(=C(C=C5)F)F
How it was run: (§1)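 Pellets of K562 cells were dounce-homogenised in PBS pH 7.4 with 1 mM MgCl2, and the crude extract was held at 1 mg/mL protein for a 30 min treatment with 10 μM compound. Aliquots were heated for 3 min over 48°C-58°C and pooled before NP-40 was added to 0.5% at 4°C. The supernatant from 21,000xg for 90 min was quantified by TMTpro 16plex LC-MS/MS with channel sums equalised. Values are reported from duplicates as log-two fold change in thermal stability relative to solvent controls.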

[2] = compound: CC1=C(SC2=C1C(=N[C@H](C3=NN=C(N32)C)CC(=O)N)C4=CC=C(C=C4)Cl)C
How it was run: as §1

[3] = compound: CC1=C2C(=CC=C1)N=C(N(C2=O)C3=CC=CC=C3C)CN4C=NC5=C(N=CN=C54)N
How it was run: as §1

[4] = compound: Cc1sc2c(c1C)C(c1ccc(Cl)cc1)=N[C@@H](CC(=O)OC(C)(C)C)c1nnc(C)n1-2
How it was run: as §1

[5] = compound: c1ccc([C@@H]2C[C@H]2NC2CCNCC2)cc1
How it was run: as §1

Measured: log2 fold change

EGLN1 (UniProt Q9GZT9)
inactive: [1] 0.095 | [2] -0.023 | [3] -0.01 | [4] -0.038 | [5] -0.007

GGT7 (UniProt Q9UJ14)
Chain of UniProt Q9UJ14 (Q9UJ14 whole entry, looked up): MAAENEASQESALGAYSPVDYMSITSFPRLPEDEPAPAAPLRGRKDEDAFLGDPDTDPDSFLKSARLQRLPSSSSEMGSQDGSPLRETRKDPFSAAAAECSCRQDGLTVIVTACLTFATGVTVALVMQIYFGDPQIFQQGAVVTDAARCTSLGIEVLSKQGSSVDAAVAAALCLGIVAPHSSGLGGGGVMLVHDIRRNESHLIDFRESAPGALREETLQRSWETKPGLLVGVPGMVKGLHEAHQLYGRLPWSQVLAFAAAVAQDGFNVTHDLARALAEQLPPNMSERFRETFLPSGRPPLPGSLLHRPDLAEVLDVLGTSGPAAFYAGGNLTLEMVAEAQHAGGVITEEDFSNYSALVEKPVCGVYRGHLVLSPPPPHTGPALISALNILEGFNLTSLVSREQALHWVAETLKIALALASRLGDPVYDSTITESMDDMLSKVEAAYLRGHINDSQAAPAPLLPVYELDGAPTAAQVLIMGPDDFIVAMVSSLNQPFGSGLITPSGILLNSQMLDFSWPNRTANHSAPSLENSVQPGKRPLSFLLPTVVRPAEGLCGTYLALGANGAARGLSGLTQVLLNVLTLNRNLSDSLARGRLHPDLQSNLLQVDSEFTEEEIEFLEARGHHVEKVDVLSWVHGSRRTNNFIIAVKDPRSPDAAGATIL
inactive: [1] -0.138 | [2] 0.017 | [3] 0.103 | [4] -0.015 | [5] -0.048

GAPVD1 (UniProt Q14C86)
inactive: [1] 0.036 | [2] -0.067

EEF1AKNMT (UniProt Q8N6R0)
inactive: [1] -0.012 | [2] -0.073 | [3] 0.013 | [4] 0.018 | [5] 0.042

EIF2B4 isoform 2 (UniProt Q9UI10)
Chain of UniProt Q9UI10 (Q9UI10 whole entry, looked up): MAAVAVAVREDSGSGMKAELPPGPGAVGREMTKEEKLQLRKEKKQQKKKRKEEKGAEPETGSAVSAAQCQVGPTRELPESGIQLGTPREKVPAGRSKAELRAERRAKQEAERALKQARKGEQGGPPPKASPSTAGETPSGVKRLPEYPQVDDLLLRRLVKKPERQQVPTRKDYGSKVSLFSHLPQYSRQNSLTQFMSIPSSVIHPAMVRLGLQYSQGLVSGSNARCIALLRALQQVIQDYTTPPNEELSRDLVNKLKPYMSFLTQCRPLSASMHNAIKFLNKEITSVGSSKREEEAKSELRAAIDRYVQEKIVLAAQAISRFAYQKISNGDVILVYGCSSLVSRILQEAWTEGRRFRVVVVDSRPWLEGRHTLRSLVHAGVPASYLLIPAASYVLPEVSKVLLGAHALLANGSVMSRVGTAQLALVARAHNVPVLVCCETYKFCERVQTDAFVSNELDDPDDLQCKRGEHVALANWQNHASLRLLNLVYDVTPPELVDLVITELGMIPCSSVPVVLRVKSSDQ
inactive: [1] -0.026 | [2] 0.04 | [3] 0.037 | [4] -0.007 | [5] 0.042

DUS3L (UniProt Q96G46)
Chain of UniProt Q96G46 (Q96G46 whole entry, looked up): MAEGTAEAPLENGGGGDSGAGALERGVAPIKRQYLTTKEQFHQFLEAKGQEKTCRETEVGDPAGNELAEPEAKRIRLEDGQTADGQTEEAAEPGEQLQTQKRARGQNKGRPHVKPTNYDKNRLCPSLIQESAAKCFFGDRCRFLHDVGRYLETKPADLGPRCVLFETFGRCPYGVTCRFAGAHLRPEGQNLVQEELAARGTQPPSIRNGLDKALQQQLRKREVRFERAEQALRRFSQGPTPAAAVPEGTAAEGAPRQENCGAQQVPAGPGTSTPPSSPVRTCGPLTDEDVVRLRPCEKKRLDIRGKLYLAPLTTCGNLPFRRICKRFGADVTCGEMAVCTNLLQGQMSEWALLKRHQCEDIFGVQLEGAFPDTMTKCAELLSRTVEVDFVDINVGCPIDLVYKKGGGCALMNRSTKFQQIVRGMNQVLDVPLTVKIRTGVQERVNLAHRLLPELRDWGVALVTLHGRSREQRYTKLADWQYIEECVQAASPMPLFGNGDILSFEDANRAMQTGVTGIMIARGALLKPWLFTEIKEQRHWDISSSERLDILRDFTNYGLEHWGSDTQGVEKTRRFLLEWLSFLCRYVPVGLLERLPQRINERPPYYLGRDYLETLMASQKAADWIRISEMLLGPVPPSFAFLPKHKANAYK
inactive: [1] 0.084 | [2] -0.001 | [3] 0.005 | [4] -0.001 | [5] 0.098

EXOC1 (UniProt Q9NV70)
Chain of UniProt Q9NV70 (Q9NV70 whole entry, looked up): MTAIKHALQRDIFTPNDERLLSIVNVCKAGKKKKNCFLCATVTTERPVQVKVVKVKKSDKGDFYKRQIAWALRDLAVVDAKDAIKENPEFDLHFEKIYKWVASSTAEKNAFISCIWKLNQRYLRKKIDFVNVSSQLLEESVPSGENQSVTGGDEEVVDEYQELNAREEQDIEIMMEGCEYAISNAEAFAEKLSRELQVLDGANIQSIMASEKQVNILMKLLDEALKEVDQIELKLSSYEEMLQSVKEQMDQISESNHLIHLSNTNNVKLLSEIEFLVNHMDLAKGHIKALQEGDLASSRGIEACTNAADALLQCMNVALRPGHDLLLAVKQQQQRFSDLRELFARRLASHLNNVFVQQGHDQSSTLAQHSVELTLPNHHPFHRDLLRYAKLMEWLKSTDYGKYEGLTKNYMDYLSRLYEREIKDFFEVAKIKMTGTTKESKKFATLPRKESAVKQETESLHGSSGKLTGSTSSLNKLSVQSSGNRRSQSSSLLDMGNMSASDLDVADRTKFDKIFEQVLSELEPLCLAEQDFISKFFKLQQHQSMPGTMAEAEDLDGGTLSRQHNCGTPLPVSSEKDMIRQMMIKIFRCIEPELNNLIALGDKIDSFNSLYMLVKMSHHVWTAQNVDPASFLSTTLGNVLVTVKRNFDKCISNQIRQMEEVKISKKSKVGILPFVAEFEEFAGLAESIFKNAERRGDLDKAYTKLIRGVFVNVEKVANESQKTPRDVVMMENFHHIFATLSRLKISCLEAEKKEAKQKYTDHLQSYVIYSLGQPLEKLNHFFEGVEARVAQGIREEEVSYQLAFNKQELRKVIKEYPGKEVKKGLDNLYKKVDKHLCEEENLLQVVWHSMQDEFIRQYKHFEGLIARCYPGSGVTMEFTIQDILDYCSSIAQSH
inactive: [1] -0.011 | [2] 0.032 | [3] 0.013 | [4] 0.02 | [5] 0.068

FPGT (UniProt O14772)
inactive: [1] 0.007 | [2] -0.003 | [3] 0.07 | [4] -0.006 | [5] 0.104

ERI1 (UniProt Q8IV48)
inactive: [1] 0.071 | [2] -0.061 | [3] -0.022 | [4] -0.015 | [5] 0.056

ETHE1 (UniProt O95571)
inactive: [1] 0.008 | [2] 0.003 | [3] 0.008 | [4] 0.048 | [5] -0.147

FDX2 (UniProt Q6P4F2)
inactive: [1] -0.039 | [2] 0.021 | [3] -0.012 | [4] 0.062 | [5] -0.05

EPN2 (UniProt O95208)
inactive: [1] -0.012 | [2] -0.017 | [3] -0.02 | [4] -0.084 | [5] -0.161

FAM83D (UniProt Q9H4H8)
inactive: [1] -0.021 | [2] 0.023 | [3] 0.035 | [4] -0.02 | [5] -0.006

FBXO22 (UniProt Q8NEZ5)
Chain of UniProt Q8NEZ5 (Q8NEZ5 whole entry, looked up): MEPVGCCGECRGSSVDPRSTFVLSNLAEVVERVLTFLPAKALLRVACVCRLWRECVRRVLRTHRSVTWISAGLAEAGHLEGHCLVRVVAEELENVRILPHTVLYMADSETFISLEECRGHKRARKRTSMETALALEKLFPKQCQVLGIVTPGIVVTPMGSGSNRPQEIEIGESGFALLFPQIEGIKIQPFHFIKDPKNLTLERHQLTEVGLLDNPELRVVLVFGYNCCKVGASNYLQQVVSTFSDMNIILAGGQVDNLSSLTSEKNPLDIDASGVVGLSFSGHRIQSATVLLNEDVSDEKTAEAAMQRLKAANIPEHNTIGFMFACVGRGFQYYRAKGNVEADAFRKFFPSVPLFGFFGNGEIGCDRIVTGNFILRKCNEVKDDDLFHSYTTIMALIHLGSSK
inactive: [1] -0.007 | [2] -0.004 | [3] 0.03 | [4] 0.02 | [5] 0.083

FYN (UniProt P06241)
inactive: [1] -0.323 | [2] -0.231 | [3] -0.052 | [4] 0.019 | [5] -0.112

FHOD1 (UniProt Q9Y613)
inactive: [1] -0.041 | [2] 0.006 | [3] 0.043 | [4] 0.029 | [5] 0.027

EDC4 (UniProt Q6P2E9)
inactive: [1] -0.026 | [2] 0.005 | [3] 0.027 | [4] 0.008 | [5] 0.011

EPHX2 (UniProt P34913)
Chain of UniProt P34913 (P34913 whole entry, looked up): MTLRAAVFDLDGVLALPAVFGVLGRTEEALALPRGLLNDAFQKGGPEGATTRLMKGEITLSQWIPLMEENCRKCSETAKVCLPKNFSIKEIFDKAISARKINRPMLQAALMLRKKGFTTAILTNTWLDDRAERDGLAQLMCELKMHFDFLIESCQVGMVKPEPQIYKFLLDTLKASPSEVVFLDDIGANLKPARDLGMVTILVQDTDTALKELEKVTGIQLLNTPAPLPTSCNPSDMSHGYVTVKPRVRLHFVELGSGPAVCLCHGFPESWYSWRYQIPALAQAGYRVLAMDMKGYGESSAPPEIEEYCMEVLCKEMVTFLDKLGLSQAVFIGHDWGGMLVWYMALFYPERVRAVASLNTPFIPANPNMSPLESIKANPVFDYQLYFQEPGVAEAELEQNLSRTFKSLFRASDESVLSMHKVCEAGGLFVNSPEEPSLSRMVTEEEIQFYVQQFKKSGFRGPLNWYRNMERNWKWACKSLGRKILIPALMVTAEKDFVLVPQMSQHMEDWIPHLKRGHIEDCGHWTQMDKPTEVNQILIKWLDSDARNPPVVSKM
inactive: [1] 0.021 | [2] 0.006 | [3] 0 | [4] 0.119 | [5] -0.012

GGA2 (UniProt Q9UJY4)
Chain of UniProt Q9UJY4 (Q9UJY4 whole entry, looked up): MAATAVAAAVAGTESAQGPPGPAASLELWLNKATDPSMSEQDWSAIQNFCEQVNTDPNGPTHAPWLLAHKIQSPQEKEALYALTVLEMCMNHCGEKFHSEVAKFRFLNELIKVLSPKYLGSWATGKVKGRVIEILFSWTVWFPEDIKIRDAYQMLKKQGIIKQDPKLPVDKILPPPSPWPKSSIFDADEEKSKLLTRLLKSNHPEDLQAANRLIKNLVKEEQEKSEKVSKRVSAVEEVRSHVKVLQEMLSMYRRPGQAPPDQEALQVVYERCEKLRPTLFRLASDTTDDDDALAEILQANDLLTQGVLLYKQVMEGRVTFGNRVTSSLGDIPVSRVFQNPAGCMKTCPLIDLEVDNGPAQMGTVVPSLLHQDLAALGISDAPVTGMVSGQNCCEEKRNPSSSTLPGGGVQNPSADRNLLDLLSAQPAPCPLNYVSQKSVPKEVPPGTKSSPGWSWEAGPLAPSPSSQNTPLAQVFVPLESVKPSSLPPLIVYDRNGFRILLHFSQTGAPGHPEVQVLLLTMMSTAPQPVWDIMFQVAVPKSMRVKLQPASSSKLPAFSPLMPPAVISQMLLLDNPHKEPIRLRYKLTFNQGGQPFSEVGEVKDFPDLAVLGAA
inactive: [1] -0.055 | [2] 0.011 | [3] -0.085 | [4] 0.062 | [5] 0.032

FARSB (UniProt Q9NSD9)
Chain of UniProt Q9NSD9 (Q9NSD9 whole entry, looked up): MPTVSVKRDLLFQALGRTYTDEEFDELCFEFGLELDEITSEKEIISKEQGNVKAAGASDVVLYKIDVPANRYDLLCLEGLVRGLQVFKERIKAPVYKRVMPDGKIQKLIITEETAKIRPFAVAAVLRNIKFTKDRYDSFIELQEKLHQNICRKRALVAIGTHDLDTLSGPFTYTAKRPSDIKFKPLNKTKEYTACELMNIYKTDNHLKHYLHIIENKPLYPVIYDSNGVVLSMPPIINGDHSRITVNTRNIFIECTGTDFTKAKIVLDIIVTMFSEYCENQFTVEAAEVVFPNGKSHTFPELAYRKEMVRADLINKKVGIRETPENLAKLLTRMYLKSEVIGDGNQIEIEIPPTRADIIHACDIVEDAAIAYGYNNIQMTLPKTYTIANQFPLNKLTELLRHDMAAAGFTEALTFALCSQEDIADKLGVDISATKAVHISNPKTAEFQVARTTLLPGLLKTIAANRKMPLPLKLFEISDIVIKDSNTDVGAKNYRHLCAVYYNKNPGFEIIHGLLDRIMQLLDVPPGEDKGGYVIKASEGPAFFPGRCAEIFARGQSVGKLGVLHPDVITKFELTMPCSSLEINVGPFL
inactive: [1] -0.014 | [2] 0.036 | [3] -0.004 | [4] 0.02 | [5] 0.052

GIGYF2 (UniProt Q6Y7W6)
inactive: [1] 0.047 | [2] -0.054 | [3] 0.011 | [4] -0.076 | [5] 0.033

EXO5 (UniProt Q9H790)
inactive: [1] 0.033 | [2] -0.179

GABPB1 isoform 3 (UniProt Q06547)
inactive: [1] 0.039 | [2] 0.052 | [3] -0.017 | [4] -0.024 | [5] -0.025

ENY2 (UniProt Q9NPA8)
Chain of UniProt Q9NPA8 (Q9NPA8 whole entry, looked up): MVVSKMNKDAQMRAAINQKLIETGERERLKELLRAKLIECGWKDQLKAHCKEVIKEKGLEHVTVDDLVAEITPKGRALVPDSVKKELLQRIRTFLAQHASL
inactive: [1] 0.033 | [2] -0.001 | [3] -0.162 | [4] 0.117 | [5] 0.386

EPB41, A0A2R8Y6D0
inactive: [1] -0.052 | [2] 0.028 | [3] -0.071 | [4] 0.048 | [5] 0.11
